Assay outcomes (PubChem BioAssay)
The list is not random: actives were taken first. Their share in the collection is about 20%.
CHX counter: counter-screen for Shiga toxin inhibitors: cycloheximide protein synthesis inhibition. cell reporter, cycloheximide protein synthesis inhibition counterscreen. max response, %. 300,000 tested, 12% active; in the data active = max response mostly above about 13%, no sharp cut-off; inactive = mostly below about 14%; also: read at 38.3 µM for the half of the compounds with a filed dose
Pf growth 96h: P. falciparum growth inhibition at 96 hour, primary screen for plastid delayed-death inhibitors. 320,000 tested, 6.9% active. P. falciparum luciferase reporter growth, 96 h. Potency, µM (doses to about 28.7 µM), hits mostly inhibitors
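Plates of compound plus infected erythrocytes (2% hematocrit, 0.05% parasitemia final) incubate 96 hours, 37 C, 5% CO2. Detection reagent added; reduced luminescence from the parasites' luciferase reporter flags inhibition.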
Shiga inhibitor: inhibitors of Shiga toxin in Vero cells; 290,000 tested, 9.2% active; Vero cells, Shiga toxin protein synthesis inhibition reporter; inhibition, % at 38.7 µM; in the data active = inhibition mostly above about 28%, no sharp cut-off; inactive = mostly below about 43%
Pf growth 48h: P. falciparum growth inhibition at 48 hours (one generation). P. falciparum luciferase growth in erythrocytes, 48 h. Potency, µM (series often up to 28.7 µM), most hits filed as inhibitors. 310,000 tested, 5.9% active
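Here the parasites carry a stable luciferase gene and grow inside erythrocytes in Albumax-based RPMI medium with compound for one erythrocytic cycle. Activity is scored as loss of luminescent signal.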
HCMV antiviral: human cytomegalovirus inhibition; HFF cells, HCMV-luciferase reporter, 72 h; hits give low values; activity change, negative = inhibition, % at 57.5 µM; 410,000 tested, 4.5% active; AID 1259415; in the data active = activity change below about -60%; inconclusive = no clear call, values can overlap the other calls; inactive = above about -39%
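Two compound doses tested in HFFs infected with HCMV-luciferase, MOI 1 PFU/cell, 72 h at 37C. Lysate luminescence read with OneGlo; data normalized against buffer-only and 10uM Salinomycin inhibitor controls.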
Hits are given with their value; – = inactive; ? = inconclusive; · = not tested or not shown; [ ] = dose if it differs, or a comment. Unless noted, calls follow the shape of the dose curve; as a rule, active = well fitted inhibition curve with a large enough effect; inconclusive = small, poorly fitted or top-dose-only effect, or another doubt; inactive = no such curve, though single readings can be large or run the other way.

SMILES | CHX counter | Pf growth 96h | Shiga inhibitor | Pf growth 48h | HCMV antiviral
COc1ccc(C2=NO[C@@](CC(=O)O)(C(=O)Nc3ccc4c(c3)OCCO4)C2)cc1 | 30 | – | 62 | – | ·
CCCN(CCC)CC(O)COc1ccc([N+](=O)[O-])cc1 (stereo unspecified) | – | 15µM | – | ? | –
CCN(CC)S(=O)(=O)c1ccc(N2CCN(c3cccc(OC)c3)CC2)c([N+](=O)[O-])c1 | – | 9.3µM | – | ? | ?
CCNC(=S)N(CCc1ccc(S(N)(=O)=O)cc1)C1CC(=O)N(c2ccccc2)C1=O (stereo unspecified) | – | 10.4µM | – | ? | ?
O=c1c2cnn(-c3ccccc3)c2ncn1CCc1ccccc1 | 23.5 | – | 49.2 | – | –
CCn1c2ccccc2c2cc(NC(=O)c3cc(OC)cc(OC)c3)ccc21 | – | – | – | – | -92.1
O=C(c1cc2ccccc2o1)c1cccs1 | 50 | · | 82 | – | –
C[C@H]1CN([C@@H](C)CO)C(=O)Cc2cc(NC(=O)CCC(F)(F)F)ccc2O[C@H]1CN(C)S(=O)(=O)c1ccc(F)cc1 | · | · | · | · | -100
CC1(C)S[C@@H]2[C@H](NC(=O)COc3ccccc3)C(=O)N2C1C(=O)OCc1cc2ccccc2n1S(=O)(=O)c1ccccc1 (stereo partly specified) | – | 13µM | – | – | ·
COc1ccc(-c2cc(C(F)(F)F)nc(SCC(=O)Nc3ccc(C(C)=O)cc3)n2)cc1 | · | · | · | · | –
O=C(Nc1cc(S(=O)(=O)N2CCOCC2)ccc1N1CCOCC1)c1ccccc1Cl | · | · | · | · | –
Nc1ccc(N2CCCCC2)c2nonc12 | – | – | – | ? | -67.3
Cc1ccc(NC(=O)CSc2nnc(N)s2)cc1S(=O)(=O)N1CCOCC1 | · | ? | · | ? | –
Cc1cc(Nc2cccc(F)c2)nc(NCc2ccccc2)n1 | – | ? | – | 0.37µM | –
O=C(COC(=O)c1ccc[nH]c1=O)Nc1ccc(S(=O)(=O)N2CCCC2)cc1 | – | – | – | – | ?
CC(=NNC(=S)N1CC2CCC(CC2)C1)c1ccncn1 | · | · | · | · | -98
CC1(C(=O)NS(=O)(=O)c2ccc(C#N)cc2)CCN1C(=O)C1CCCCC1 (stereo unspecified) | · | · | · | · | –
O=C(Nc1ccc2oc(-c3cccnc3)nc2c1)c1ccc(Br)o1 | – | ? | – | · | –
Cc1cc(C)c2oc(C(=O)Nc3nc4ccc(Cl)cc4s3)cc(=O)c2c1 | · | · | · | · | –
Cc1cnc(C(=O)OCC(=O)c2ccc(F)c(F)c2)cn1 | · | – | · | – | –
CCn1c(=O)n(C2=C(CO)CN(CC3CCCCCCC3)CC2)c2ccccc21 | – | · | – | · | ·
CCn1ncc(/C=N/N=C2\CCC3C4CCc5cc(O)ccc5C4CCC23C)c1C (stereo unspecified) | – | 1.7µM | – | · | –
O=C(c1cc2ccccc2oc1=O)N(Cc1ccccc1F)C1CCS(=O)(=O)C1 (stereo unspecified) | 31 | 5.2µM | 60 | – | –
CC1=C(C(=O)Nc2ccccc2)C(c2ccc(C)cc2)N=C(Nc2nc3ccccc3o2)N1 (stereo unspecified) | – | ? | – | ? | -67
Cn1c(SCC(=O)NCc2ccccc2)nc2ccccc21 | – | – | – | – | -100
SMILES | CHX counter | Pf growth 96h | Shiga inhibitor | Pf growth 48h | HCMV antiviral
COc1ccc(NC(=O)CCCc2ccccc2)cc1OC | 53.9 | – | 89.3 | – | –
COc1ccc(N(CC(=O)NCc2ccccc2C)S(=O)(=O)c2ccccc2[N+](=O)[O-])c(OC)c1 | – | 10µM | – | ? | ?
Cc1cc(C(=O)Nc2ncn[nH]2)ccc1[N+](=O)[O-] | – | – | – | – | –
N=C1c2ccccc2CN1c1cccc([N+](=O)[O-])c1 | – | – | – | – | –
CCOc1ccc(C(=O)Nc2nc(-c3ccc(Br)cc3)ns2)cc1 | · | · | · | · | –
CCOC(=O)C1=C(CC)Nc2ccccc2N=C1NC(=O)c1ccc(S(=O)(=O)N2CCOCC2)cc1 | – | 14.7µM | – | ? | –
O=C(C1CCCN(S(=O)(=O)c2cccs2)C1)N1CCN(c2cccc(Cl)c2)CC1 (stereo unspecified) | · | · | · | · | –
Cc1cccc(N2CCN(C(=O)c3noc4c3COc3ccc(C)cc3-4)CC2C)c1 (stereo unspecified) | – | ? | – | – | –
CCOc1ccc2[nH]c(=O)c(CN(Cc3ccco3)Cc3nnnn3Cc3ccccc3)cc2c1 | – | – | – | – | –
CC1CCc2c(sc3nc(-c4cc5ccccc5oc4=O)nc(Cl)c23)C1 (stereo unspecified) | · | · | · | · | –
CC1CCc2nc(NC(=O)CSc3nc4ccccc4o3)sc2C1 (stereo unspecified) | 52 | · | 85 | – | -85
O=Nc1ccc(NOC(=O)c2ccccc2Br)cc1 | 85 | – | 127 | – | ?
COc1ccc(CCNS(=O)(=O)c2ccc(N3CCCC3=O)cc2)cc1 | · | · | · | · | –
O=C(c1cc(C2CC2)nn1-c1ccccc1)N1CCN(S(=O)(=O)c2ccccc2)CC1 | · | ? | · | 14.7µM | ?
CCCCCC(=O)Nc1ccc(S(=O)(=O)Nc2nccc(C)n2)cc1 | – | ? | – | – | –
Cn1cc(CN(C(=O)Nc2ccccc2)C2CCCCC2)c2ccccc21 | · | · | · | · | -105.0
CCCCN1C(=O)C(CC(=O)NCCCCc2ccccc2)CC(C(=O)N(C(C)C)C(C)C)=C1C (stereo unspecified) | · | · | · | · | –
CC(C)=CCN1CCN(Cc2cnc(C)s2)CC1CCO (stereo unspecified) | 43 | ? | 70 | – | –
O=C(COc1ccccc1)Nc1cc(C(F)(F)F)ccc1N1CCCC1 | – | – | – | ? | ?
O=C(COc1ccccc1)n1nc(-c2ccc(Cl)cc2)nc1NCc1ccco1 | 48.3 | – | 26.2 | – | –
CN(C)C(=O)CN1CCN(Cc2cn(C)nc2-c2ccc3c(c2)OCCO3)CC1 | – | 10.4µM | – | – | –
CCc1ccc2nc(N(CCCN(C)C)C(=O)c3ccc(S(=O)(=O)N4CCc5ccccc5C4)cc3)sc2c1 | – | ? | – | – | -61.6
O=S(=O)(NC1=NCCCCC1)c1cc(F)ccc1F | · | · | · | · | –
O=C(CCN1CCCO1)NC1CCCc2c1cnn2-c1ccccc1F (stereo unspecified) | – | ? | – | – | –
c1ccc(CCCCN2C(Nc3ccccc3)=NC[C@@H]2Cc2ccccc2)cc1 | · | ? | · | ? | –
SMILES | CHX counter | Pf growth 96h | Shiga inhibitor | Pf growth 48h | HCMV antiviral
COc1ccc(OC)c(/C=C/C(=O)c2ccc3c(c2)OCCO3)c1 | 25 | – | 26 | – | -100
O=C(CCC(=O)N1CCCc2ccccc21)N1CCN(S(=O)(=O)c2ccccc2)CC1 | – | – | – | ? | –
Cc1cc(C=C2C(=O)NC(=O)NC2=O)c(C)n1-c1ccc2c(c1)OCO2 | – | ? | – | – | –
Cc1ccccc1N1C(=O)c2cc(S(N)(=O)=O)c(Cl)cc2NC1C (stereo unspecified) | · | – | · | – | –
Cc1ccc(NC(=O)CSc2ccccc2NC(=O)c2ccccc2Cl)cc1Cl | 17.9 | – | – | ? | ?
COc1ccc(C(=O)c2ccc(N3CCOCC3)c([N+](=O)[O-])c2)cc1 | – | – | – | – | –
O=C1CCC[C@H]2[C@@H](Cc3ccccc3)[C@H](NCc3ccccc3)CC[C@]23CCCN13 | · | · | · | · | –
CC(=O)NC(=S)Nc1ccc(NC(=O)COc2ccc(Cl)cc2Cl)cc1 | – | ? | – | – | –
CC(C)N(C(=O)[C@H]1CC(CC(=O)NCCC2=CCCCC2)C(=O)N2CCc3c([nH]c4ccccc34)[C@]12C)C(C)C (stereo partly specified) | · | · | · | · | –
O=C(OCc1nnc(-c2ccccc2)o1)c1ccc2ccccc2n1 | 12 | – | 26 | – | –
